Test results as given in PubChem BioAssay.
Active and inactive are the calls of the source.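 The calls were made as follows, unless noted: active = visual image review flags a hit and inhibition of aggregation exceeds 20%; inconclusive = visual hit but inhibition at or below 20%; inactive = no hit on visual image review.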

Columns and labels:
[1] = inhibitors of TNFa-induced NFkB p65 translocation, primary screen, imaging, HUVEC, MLSMR starter and 10KST1 sets (AID 438;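 active = inhibition above 20% together with a positive visual image hit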;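 also: compound added about 3h40 before a 20 min TNFalpha stimulation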;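 as to inhibition: signal is the nuclear over cytoplasmic p65 intensity ratio per well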); conditions: HUVEC TNFa-induced p65 nuclear translocation; cell count: measured here: nuclei count (cytotoxicity indicator), at 2.08 µM; inhibition: at 2 µM, stronger effect = higher value, 0% TNFa-plus-vehicle, 100% no-TNFa wells
[2] = inhibitors of mutant huntingtin aggregation, primary screen, imaging, exon1htt(103Q)mCFP cells, high-content imaging (AID 483); conditions: exon1htt(103Q)mCFP cell line, aggregate imaging, at 2 µM; inhibition of aggregation: stronger effect = higher value; nuclei count: measured here: cell count, toxicity;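 also: compound exposure lasted 3 days before fixation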;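 as to nuclei count: percent of the per-plate median nuclei count of sample wells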
[3] = inhibitors of E-selectin induction by TNFa, primary screen, imaging, HUVEC, immunofluorescence, MLSMR starter and 10KST1 sets (AID 487;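 active = visually confirmed hit in the image check and inhibition above 20%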;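 as to inhibition: signal is fraction of cell area covered by stained E-selectin grains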;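 as to nuclei count: 100% = median nuclei count of all wells on the same plate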); conditions: HUVEC TNFalpha-induced E-selectin immunofluorescence imaging, at 2 µM; inhibition: stronger effect = higher value; nuclei count: measured here: cell number, toxicity
[4] = biological target: Voltage-gated potassium channel subunit beta-2 (Rattus norvegicus) (UniProt P62483); experiment: KvBeta enzyme negative modulators, primary screen, biochemical, NADPH fluorescence (AID 622;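 active = fluorescence slope higher than the sample average by over 3 SD, cut at about -0.22 in these data, passing the limit was not always enough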;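 also: slope of raw intensity against log time taken from 70 to 1610 s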); conditions: recombinant KvBeta, 4-cyanobenzaldehyde reduction, at 10 µM, stronger effect = higher value
Chain of Voltage-gated potassium channel subunit beta-2 (Rattus norvegicus) (P62483 whole entry, looked up): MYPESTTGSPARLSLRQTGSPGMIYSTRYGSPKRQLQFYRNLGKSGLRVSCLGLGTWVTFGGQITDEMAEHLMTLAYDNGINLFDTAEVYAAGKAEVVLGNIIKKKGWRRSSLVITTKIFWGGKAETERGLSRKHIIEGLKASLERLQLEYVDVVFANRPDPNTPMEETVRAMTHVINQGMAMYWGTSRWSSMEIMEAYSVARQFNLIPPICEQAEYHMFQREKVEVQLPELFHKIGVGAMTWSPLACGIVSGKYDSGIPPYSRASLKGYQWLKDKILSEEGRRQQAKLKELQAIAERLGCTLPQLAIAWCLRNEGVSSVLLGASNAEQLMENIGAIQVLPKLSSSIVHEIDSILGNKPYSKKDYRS

[5] = biological target: Voltage-gated potassium channel subunit beta-2 (Rattus norvegicus) (UniProt P62483); experiment: KvBeta positive modulators, primary screen, biochemical, NADPH fluorescence (AID 623;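 active = NADPH fluorescence slope more negative than the mean of all samples by about 3 SD, 99.7% confidence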;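 also: fluorescence intensity change per second fitted from 20 to 320 s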); conditions: Recombinant KvBeta, NADPH fluorescence decrease slope, 10 min; at 10 µM; stronger effect = lower value
[6] = biological target: Alpha-2C adrenergic receptor (Homo sapiens) (UniProt P18825); experiment: modulators of alpha2C/GIRK thallium flux, primary screen, cell-based, HEK293 alpha2C/GIRK1/2 (AID 624;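 active = fluorescence slope after compound addition differing from the mean of all screened samples at 99.7% confidence, in either direction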;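 also: slope of fluorescence ratio to pre-addition baseline per second over 15 to 24 s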); conditions: thallium flux BTC fluorescence, at 10 µM, actives lie on both sides
Chain of Alpha-2C adrenergic receptor (Homo sapiens) (P18825 whole entry, looked up): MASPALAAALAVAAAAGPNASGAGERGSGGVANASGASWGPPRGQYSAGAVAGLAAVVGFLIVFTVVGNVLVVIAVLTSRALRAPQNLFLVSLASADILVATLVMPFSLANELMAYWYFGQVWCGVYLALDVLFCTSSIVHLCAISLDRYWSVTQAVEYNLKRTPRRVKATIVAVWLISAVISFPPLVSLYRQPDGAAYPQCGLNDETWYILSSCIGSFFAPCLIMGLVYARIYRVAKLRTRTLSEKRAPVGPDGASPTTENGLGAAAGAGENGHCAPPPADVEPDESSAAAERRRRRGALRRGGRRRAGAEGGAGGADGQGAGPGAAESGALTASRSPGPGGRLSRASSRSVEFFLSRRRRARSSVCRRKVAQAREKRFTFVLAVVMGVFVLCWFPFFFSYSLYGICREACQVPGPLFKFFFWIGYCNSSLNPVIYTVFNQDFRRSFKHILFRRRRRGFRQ

[7] = inhibitors of Sendai virus-induced IRF3 signaling, primary screen, TLR/RLR signaling modifier project, cell-based, Sendai virus stimulus, luciferase, 10K MLSCN set (AID 602276;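 active = inhibition at or above 50% at 10 µM; inactive = inhibition below 50%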;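 also: firefly luciferase from ISG56 promoter only with Renilla not read in this screen; 0% = Sendai virus plus DMSO and 100% = medium plus DMSO without virus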); conditions: HEK293 RL24 IRF3 luciferase reporter, at 10 µM, stronger effect = higher value
[8] = inhibitors of poly I:C-induced TLR3 signaling, primary screen, cell-based, poly I:C stimulus, luciferase, 10K MLSCN set (AID 602277;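 active = inhibition of the reporter signal at or above 50%; inactive = inhibition below 50%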); conditions: HEK293-TLR3 RL24 IRF3 luciferase reporter, at 10 µM, stronger effect = higher value

SMILES | cell count [1] | inhibition [1] | inhibition of aggregation [2] | nuclei count [2] [%] | inhibition [3] | nuclei count [3] [%] | fluorescence slope [4] | NADPH fluorescence slope [5] | slope [6] | inhibition [7] | inhibition [8]
COc1ccc(-c2noc(CCN3C(=O)c4ccccc4C3=O)n2)cc1OC | 555 | 7.6% (inactive) | -3.7% (inactive) | 108 | 28.6% (inactive) | 104 | -0.497 (inactive) | -2.8e-05 (inactive) | 0.00665 (inactive) | -0.74% (inactive) | 26.4% (inactive)
CN(CC(=O)NCCC1=CCCCC1)S(=O)(=O)c1ccc2c(c1)CCC(=O)N2 | 603 | 16.1% (inactive) | 19% (inactive) | 111 | -110% (inactive) | 141 | -0.505 (inactive) | 1.1e-05 (inactive) | 0.00584 (inactive) | -4.9% (inactive) | 16.8% (inactive)
CC1=C(C(=O)N2CCCCC2)C2(CCC(C)CC2)OC1=O (stereo not drawn) | 759 | -1.1% (inactive) | -11.5% (inactive) | 118 | -27.8% (inactive) | 120 | -0.524 (inactive) | -1.1e-05 (inactive) | 0.00741 (inactive) | 15.2% (inactive) | 20.4% (inactive)
COc1cc2c(C#N)c(N3CCOCC3)nc(N)c2c(N)n1 | 694 | -7.8% (inactive) | -18.2% (inactive) | 117 | -22.5% (inactive) | 114 | -0.0448 (inactive) | -2.1e-06 (inactive) | 0.00579 (inactive) | 15.2% (inactive) | 46.9% (inactive)
O=C(CN(Cc1ccc2c(c1)OCO2)C(=O)CNS(=O)(=O)c1ccccc1)NCc1ccco1 | 869 | 9% (inactive) | -9.2% (inactive) | 108 | -3.6% (inactive) | 98.7 | -0.356 (inactive) | 8e-07 (inactive) | 0.00553 (inactive) | 15.7% (inactive) | 36.2% (inactive)
O=C(Cn1ncc2c1-c1ccccc1OC2)N1CCN(c2ccccn2)CC1 | 631 | -1.1% (inactive) | -24.9% (inactive) | 131 | -55.8% (inactive) | 111 | -0.587 (inactive) | -5.3e-05 (inactive) | 0.00617 (inactive) | 3.72% (inactive) | 26.9% (inactive)
CCOc1ccccc1N(CC(=O)N1CCOCC1)S(=O)(=O)c1ccccc1 | 338 | 0.7% (inactive) | 0.9% (inactive) | 100 | 44.4% (inactive) | 98.7 | -0.428 (inactive) | -3e-06 (inactive) | 0.00315 (inactive) | -13.5% (inactive) | -26.2% (inactive)
CCOC(=O)c1ccccc1NC(=O)c1ccc2c(=O)n3c(nc2c1)CCCCC3 | 472 | 15.6% (inactive) | 9.6% (inactive) | 114 | -28.3% (inactive) | 81.5 | -0.399 (inactive) | -1.5e-05 (inactive) | 0.00636 (inactive) | 2.48% (inactive) | 32.9% (inactive)
CCOC(=O)/C=C1\SCC(=O)N1Cc1ccc(Br)cc1 | 562 | -4.8% (inactive) | -14.9% (inactive) | 96 | -49.7% (inactive) | 116 | -0.462 (inactive) | -0.000366 (inactive) | 0.00633 (inactive) | 10.8% (inactive) | 20% (inactive)
Cc1nn(C(=O)c2ccc3c(c2)OCO3)c(N)c1-c1ccccc1 | 581 | 5.1% (inactive) | 11.7% (inactive) | 91.3 | -19.8% (inactive) | 106 | -0.451 (inactive) | 1.4e-05 (inactive) | 0.00618 (inactive) | -23.3% (inactive) | -108% (inactive)
O=C(O)c1ccc(COc2ccc(Cl)cc2)o1 | 262 | -3.3% (inactive) | 10.6% (inactive) | 81 | -24% (inactive) | 88.3 | -0.49 (inactive) | -3e-05 (inactive) | 0.00685 (inactive) | -14.7% (inactive) | -60.9% (inactive)
COc1ccccc1OCCCn1c(=O)oc2ccccc21 | 219 | 3.7% (inactive) | 3.2% (inactive) | 91.4 | -46.5% (inactive) | 94.4 | -0.506 (inactive) | -4.3e-05 (inactive) | 0.00513 (inactive) | -13.6% (inactive) | -42.9% (inactive)
Oc1cc(NCc2cccnc2)ccc1-c1nc2ccccc2o1 | 378 | 6.8% (inactive) | -7.8% (inactive) | 119 | -28.5% (inactive) | 123 | -0.46 (inactive) | 8.7e-06 (inactive) | 0.00562 (inactive) | -31.3% (inactive) | -152% (inactive)
O=C(Nc1ccc2c(c1)OCO2)c1cc2ncc(Br)cn2n1 | 588 | 6.6% (inactive) | -4.4% (inactive) | 107 | -73.8% (inactive) | 104 | -0.624 (inactive) | 1.6e-05 (inactive) | 0.00236 (inactive) | 5.44% (inactive) | 11.5% (inactive)
COC(=O)c1cn(NC(=O)c2cccnc2)c(=O)c2ccccc12 | 364 | 2.5% (inactive) | -32.8% (inactive) | 112 | 29.8% (inactive) | 115 | -0.538 (inactive) | -6.1e-05 (inactive) | 0.00509 (inactive) | 10.1% (inactive) | 18.9% (inactive)
Cc1c(C(=O)OCCOC(C)C)[nH]c2c1C(=O)CC(c1ccco1)C2 (stereo not drawn) | 482 | 18% (inactive) | -3.7% (inactive) | 5.8 | -59.6% (inactive) | 83.1 | -0.553 (inactive) | -3.5e-05 (inactive) | 0.00564 (inactive) | 13.8% (inactive) | 82.1% (active)
CC(=O)c1ccc(-c2nc3ccccc3n2C)o1 | 365 | 4.7% (inactive) | -13.2% (inactive) | 105 | -11.8% (inactive) | 108 | -0.0212 (active) | 5.6e-07 (inactive) | 0.00571 (inactive) | -22.8% (inactive) | -73.6% (inactive)
O=S(=O)(c1ccc(Oc2ccc(-c3nnco3)cc2)nc1)N1CCC(Cc2ccccc2)CC1 | 396 | -10.6% (inactive) | -26.7% (inactive) | 102 | -1% (inactive) | 108 | -0.508 (inactive) | -5e-05 (inactive) | 0.00554 (inactive) | 1.05% (inactive) | 5.84% (inactive)
CC(C)c1cc(C(=O)NCc2ccco2)no1 | 788 | 3.7% (inactive) | -21.5% (inactive) | 104 | -45.3% (inactive) | 106 | -0.586 (inactive) | -2.6e-05 (inactive) | 0.00624 (inactive) | -22.8% (inactive) | -50.6% (inactive)
O=C(NC1CCCC1)C1CC1c1ccccc1 (stereo not drawn) | 516 | -4.3% (inactive) | -5.1% (inactive) | 99.7 | 26.9% (inactive) | 78.4 | -0.617 (inactive) | -1.4e-05 (inactive) | 0.00431 (inactive) | 8.1% (inactive) | 8.52% (inactive)
CCN(CC)S(=O)(=O)c1ccc(F)cc1 | 630 | 2.4% (inactive) | -0.6% (inactive) | 100 | -75.6% (inactive) | 114 | -0.506 (inactive) | -0.000197 (inactive) | 0.00613 (inactive) | 13.9% (inactive) | 19.3% (inactive)
COc1ccc(N2CCN(CCCNC(=O)C3(S(=O)(=O)c4ccc(Cl)cc4)CC3)CC2)cc1 | 447 | -6.2% (inactive) | 8.8% (inactive) | 101 | -86% (inactive) | 115 | -0.565 (inactive) | 1.2e-05 (inactive) | 0.00533 (inactive) | -9.9% (inactive) | -1.93% (inactive)
CCN1C(=O)CC(C(=O)Nc2ccc(F)cc2)SC1=Nc1ccc2c(c1)OCO2 (stereo not drawn) | 551 | -28.9% (inactive) | 1.1% (inactive) | 110 | 1.8% (inactive) | 124 | -0.504 (inactive) | -3.2e-05 (inactive) | 0.00494 (inactive) | 18.1% (inactive) | 21.5% (inactive)
CCCNC(=O)c1ccccc1C(=O)NCCC | 386 | -1.6% (inactive) | 23.1% (inactive) | 94.4 | -3.9% (inactive) | 115 | -0.53 (inactive) | 0.000133 (inactive) | 0.00613 (inactive) | 15.6% (inactive) | 18% (inactive)
COc1ccccc1N1CCN(C(=O)c2cc(C3CC3)on2)CC1 | 626 | -8.7% (inactive) | -1.6% (inactive) | 85.4 | 1.1% (inactive) | 95.8 | -0.607 (inactive) | -3.3e-05 (inactive) | 0.00629 (inactive) | -5.11% (inactive) | 26.8% (inactive)
CCN(CC)C(=O)C1CCCc2c1[nH]c1ccc(Cl)cc21 (stereo not drawn) | 674 | -18.9% (inactive) | -0.9% (inactive) | 109 | -47.8% (inactive) | 104 | -0.539 (inactive) | -3.5e-05 (inactive) | 0.00741 (inactive) | -47.5% (inactive) | -12.1% (inactive)
CCN(CC)Cc1c(C(=O)OC)nnn1-c1nonc1N | 476 | -0.2% (inactive) | 13.9% (inactive) | 99.5 | -18.2% (inactive) | 107 | -0.504 (inactive) | -0.000189 (inactive) | 0.00521 (inactive) | 4.14% (inactive) | 14.8% (inactive)
CCOC(=O)N(C)c1ccc(C(O)(C(F)(F)F)C(F)(F)F)cc1 | 601 | -8.6% (inactive) | -12.5% (inactive) | 105 | -58.6% (inactive) | 109 | -0.369 (inactive) | -6.4e-05 (inactive) | 0.0041 (inactive) | -1.35% (inactive) | 100% (active)
